IL-1B inflam inh – qHTS for Inhibitors of Inflammasome Signaling: IL-1-beta AlphaLISA Primary Screen; THP-1 LPS/ATP IL-1B secretion, AlphaLISA, 16 h; hits give low values; activity change, % at 57.5 µM; 4.7% of 360,000 active; in the data active = activity change below about -50%; inconclusive = mostly about -30% to -49%
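THP-1 cells pretreated 1 hr with compounds (up to 57.5 uM final), then stimulated with LPS (250 ng/mL final) plus ATP (1.25 mM final); secreted IL-1B measured by AlphaLISA after 16 hr, decreased signal indicating inhibition.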
DT40 TDP1 no CPT – qHTS for Inhibitors of human tyrosyl-DNA phosphodiesterase 1 (TDP1): qHTS in cells in absence of CPT; AID 686978, 2013; Potency, µM (doses to about 46.2 µM), usual class: inhibitors; 15% of 420,000 active; DT40 Tdp1-/- hTDP1 cells, no CPT, ATP luminescence, 48 h; also: nearly all actives have a fitted effect of over 55% in size
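Chicken DT40 Tdp1-/- cells complemented with human TDP1, screened without camptothecin (DMSO vehicle only), 400 cells/well. Compounds pin-transferred, cells incubated at 37 °C for at least 48 hr. Growth read as ATP-dependent luminescence (CellTiter-Glo, 30 min at RT).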
HT1080 IDH1KD tx – qHTS for induction of synthetic lethality in tumor cells producing 2HG: qHTS for the HT-1080-IDH1KD cell line; AID 686971, 2013; 2% of 360,000 active; Potency, µM (top dose mostly 46.1 µM), most hits filed as cytotoxic; HT-1080 IDH1 knockdown viability, ATP luminescence, 48 h
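Cytotoxicity counter-line: IDH1KD HT-1080, 48 h, CellTiter-Glo. Curves classed by r2, magnitude and activity.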
TDP1 cell CPT – qHTS for Inhibitors of human tyrosyl-DNA phosphodiesterase 1 (TDP1): qHTS in cells in presence of CPT; AID 686979, 2013; 12% of 420,000 active; chicken DT40 Tdp1-/-;hTDP1 cells + 20 nM CPT, ATP luminescence, 48 h; Potency, µM (series often up to 46.2 µM), usual class: inhibitors; also: nearly all actives have a fitted effect of over 55% in size
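Chicken DT40 Tdp1-/- cells stably complemented with human TDP1 were seeded at 400 cells/well in medium containing 20 nM camptothecin, exposed to pin-transferred compounds, and grown at 37 °C for at least 48 hr. Viability was read as ATP luminescence.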
ALOX12 inh – Primary qHTS assay for inhibitors of human arachidonate 12S-lipoxygenase (ALOX12): Round 2 | Potency, µM (series often up to 108 µM), hits mostly inhibitors | AID 1671190, 2021 | purified 12hLO, xylenol orange hydroperoxide absorbance | 1.1% of 580,000 active
Target sequence (P18054 whole entry, looked up): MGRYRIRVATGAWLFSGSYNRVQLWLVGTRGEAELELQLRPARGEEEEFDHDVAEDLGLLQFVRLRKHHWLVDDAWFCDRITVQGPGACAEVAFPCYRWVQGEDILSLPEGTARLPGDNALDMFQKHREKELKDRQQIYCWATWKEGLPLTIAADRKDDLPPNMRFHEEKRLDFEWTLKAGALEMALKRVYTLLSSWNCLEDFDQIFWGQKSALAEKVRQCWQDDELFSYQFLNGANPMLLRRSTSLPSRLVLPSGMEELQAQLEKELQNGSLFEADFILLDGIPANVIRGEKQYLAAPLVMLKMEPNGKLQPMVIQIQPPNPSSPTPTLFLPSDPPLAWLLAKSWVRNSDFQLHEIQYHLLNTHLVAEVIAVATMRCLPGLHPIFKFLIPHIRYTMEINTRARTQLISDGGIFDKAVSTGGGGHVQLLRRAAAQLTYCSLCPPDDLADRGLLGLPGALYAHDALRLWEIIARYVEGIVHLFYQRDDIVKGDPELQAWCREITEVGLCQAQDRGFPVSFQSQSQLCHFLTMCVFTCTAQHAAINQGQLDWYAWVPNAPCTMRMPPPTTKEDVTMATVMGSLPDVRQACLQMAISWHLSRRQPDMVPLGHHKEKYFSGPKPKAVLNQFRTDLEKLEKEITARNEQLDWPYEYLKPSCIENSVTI
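Hydroperoxide product was detected by ferrous iron/xylenol orange as the 573 to 405 nm absorbance ratio. Arachidonic acid at 40 uM (final) was turned over for 30 min at room temperature by 150 nM human 12hLO, pH 7.0 Hepes buffer, after 15 min compound preincubation.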
HT1080-NT tox – qHTS for induction of synthetic lethality in tumor cells producing 2HG: qHTS for the HT-1080-NT fibrosarcoma cell line; HT-1080-NT fibrosarcoma viability, CellTiter-Glo ATP luminescence, 48 h; 1.6% of 360,000 active; Potency, µM (top dose mostly 46.1 µM), actives largely listed as cytotoxic;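 also: NT is the 2HG producing partner of a matched IDH1 knockdown line; nearly all actives have a fitted effect of over 55% in size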
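750 cells/well, RPMI + 5% FBS; 2 h settle, compound pin-transfer, 48 h at 37 degrees C. CellTiter-Glo 10 min RT, luminescence. Normalized to DMSO and media-only wells.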
Hits are given with their value; [ ] = another dose, or the depositor's remark. Shown is part of a subset that was picked to be rich in hits. Unless noted, calls follow the shape of the dose curve; as a rule, active = well fitted curve in the direction sought with a large enough effect; inconclusive = small, poorly fitted or top-dose-only effect, or another doubt; inactive = no such curve, though single readings can be large; an effect the other way counts as inactive or inconclusive.

For O=c1[nH]nc(CNc2ccc(OC(F)(F)F)cc2)c2ccccc12 the results were IL-1B inflam inh inactive, DT40 TDP1 no CPT 18.4µM, HT1080 IDH1KD tx inactive, TDP1 cell CPT 20.6µM, ALOX12 inh inactive and HT1080-NT tox inactive.
For COc1ccccc1NC(=O)Nc1cc(NC(=O)Nc2ccccc2OC)c(C)nc1C the results were IL-1B inflam inh inactive, DT40 TDP1 no CPT inconclusive, HT1080 IDH1KD tx 16µM, TDP1 cell CPT inconclusive, ALOX12 inh inactive and HT1080-NT tox 16µM.
Screening O=C1CC(c2ccco2)CC2=C1C1c3ccccc3C(=O)N1c1ccccc1N2 (stereo not drawn) returned IL-1B inflam inh -94, DT40 TDP1 no CPT 23µM, HT1080 IDH1KD tx inconclusive, TDP1 cell CPT inconclusive, ALOX12 inh inactive and HT1080-NT tox inconclusive.
`COc1cc(CCN2C(=O)c3cccc4cccc(c34)C2=O)c(S(=O)(=O)NCCO)cc1OC` gave DT40 TDP1 no CPT inconclusive, HT1080 IDH1KD tx inactive, TDP1 cell CPT inconclusive, ALOX12 inh inactive and HT1080-NT tox inactive.
Screening CNC(=O)c1ccc(-c2nc(CN3CCN(C(=O)Nc4ccc(C)cc4)CC3)c(C)o2)cc1 returned ALOX12 inh inactive.
Cc1cc(C)nc(Nc2nc(=O)c3ccccc3s2)n1 was read as IL-1B inflam inh inactive, DT40 TDP1 no CPT 21µM, HT1080 IDH1KD tx inactive, TDP1 cell CPT inconclusive, ALOX12 inh inconclusive and HT1080-NT tox inactive.
`CN(C)c1ccc(CN[C@H]2[C@H](O)[C@@H](N(C)CCc3ccccn3)[C@@H]3OC[C@H]2O3)cc1` gave ALOX12 inh inactive.
Screening C/C(=N\NC(N)=S)C1(C)CCCCC1 returned IL-1B inflam inh inactive, DT40 TDP1 no CPT 13µM, HT1080 IDH1KD tx inactive, TDP1 cell CPT inconclusive, ALOX12 inh inconclusive and HT1080-NT tox inactive.
`OC1(c2cccnc2)CCN(Cc2ccc3c(c2)CN(Cc2cc(F)cc(F)c2)CCO3)CC1` gave DT40 TDP1 no CPT inconclusive, TDP1 cell CPT inactive[9.04 µM] and ALOX12 inh inactive.
O=C(Nc1nnc(-c2ccc(Cl)cc2)o1)c1nc2ccccc2s1 was read as IL-1B inflam inh inactive, DT40 TDP1 no CPT 21µM, HT1080 IDH1KD tx inactive, TDP1 cell CPT inconclusive, ALOX12 inh inactive and HT1080-NT tox inactive.
For O=C(Nc1ccc(Br)cc1)Nc1ccccc1F the results were IL-1B inflam inh -66, DT40 TDP1 no CPT 15µM, HT1080 IDH1KD tx inactive, TDP1 cell CPT 15µM, ALOX12 inh inactive and HT1080-NT tox inactive.
CCCNC(=O)COC(=O)c1ccccc1C(=O)c1ccc(Cl)c([N+](=O)[O-])c1 was read as IL-1B inflam inh -103, DT40 TDP1 no CPT 10µM, HT1080 IDH1KD tx 5.2µM, TDP1 cell CPT inconclusive, ALOX12 inh inactive and HT1080-NT tox 9.2µM.
For Cc1ccc(NS(=O)(=O)c2ccc3c(c2)NC(=O)CCS3)c(Br)c1 the results were IL-1B inflam inh inactive, DT40 TDP1 no CPT inactive, HT1080 IDH1KD tx inactive, TDP1 cell CPT inconclusive, ALOX12 inh inconclusive and HT1080-NT tox inactive.
Screening CC(=O)N1CCN(C(=O)N2CC3CC(C2)[C@H]2CCCC(=O)N2C3)CC1 (stereo partly drawn) returned ALOX12 inh inactive.
`O=C(c1cccc(S(=O)(=O)N2CCN(c3ccccc3)CC2)c1)N1CCCC(C(F)(F)F)C1` (stereo not drawn) gave IL-1B inflam inh inactive, DT40 TDP1 no CPT 5.2µM, HT1080 IDH1KD tx inactive, TDP1 cell CPT 7.3µM, ALOX12 inh inactive and HT1080-NT tox inconclusive.
`Cc1cc(NCCCn2ccnc2)n2nc(C)c(-c3ccc(Cl)cc3)c2n1` gave IL-1B inflam inh -60, DT40 TDP1 no CPT 15µM, HT1080 IDH1KD tx 11µM, TDP1 cell CPT 16µM, ALOX12 inh inactive and HT1080-NT tox inactive[9.24 µM].
C=CCOc1ccc(/C(O)=C2\C(=O)C(=O)N(CCCOC)C2c2ccc(O)c(OC)c2)cc1 (stereo not drawn) was read as IL-1B inflam inh inactive, DT40 TDP1 no CPT inactive, HT1080 IDH1KD tx inactive, TDP1 cell CPT inactive, ALOX12 inh inconclusive and HT1080-NT tox inactive.
`Cc1oc(-c2ccc(Cl)cc2)nc1CSc1nc2c(c(=O)[nH]1)CCC2` gave ALOX12 inh inactive.
`Cc1nn(Cc2c(F)c(F)c(F)c(F)c2F)c(C)c1NC(=O)c1ccc(COc2ccc(Cl)cc2Cl)o1` gave IL-1B inflam inh -63.2, DT40 TDP1 no CPT 14.6µM, HT1080 IDH1KD tx inconclusive, TDP1 cell CPT 20.6µM, ALOX12 inh inactive and HT1080-NT tox inconclusive.
Screening Cc1cccc(-c2ocnc2C(=O)NCCc2ccccc2)c1 returned ALOX12 inh inactive.
CC(OC(=O)C1CC1C)C(=O)Nc1ccc(Cl)cn1 (stereo not drawn) was read as IL-1B inflam inh inactive, DT40 TDP1 no CPT inactive, HT1080 IDH1KD tx inactive, TDP1 cell CPT inactive, ALOX12 inh inactive and HT1080-NT tox inactive.
Screening CC(O)CNc1nc2c(c(=O)n(Cc3ccc(Cl)c(Cl)c3)c(=O)n2C)n1C (stereo not drawn) returned IL-1B inflam inh inconclusive, DT40 TDP1 no CPT inconclusive, HT1080 IDH1KD tx inactive, TDP1 cell CPT inconclusive, ALOX12 inh inconclusive and HT1080-NT tox inactive.
C#CCN(C[C@@H]1[C@@H](OC(=O)NC2CC2)[C@@H](OC(=O)NC2CC2)Cn2c(=O)n(CCCCCC)c(=O)n21)S(=O)(=O)c1ccc(C)cc1 was read as IL-1B inflam inh inactive, DT40 TDP1 no CPT 18.4µM, HT1080 IDH1KD tx inactive, TDP1 cell CPT inconclusive, ALOX12 inh inconclusive and HT1080-NT tox inactive.
For COc1ccccc1N1CCN(C(=O)c2cc3c(C)nc4ccccc4c3o2)CC1 the results were IL-1B inflam inh inactive, DT40 TDP1 no CPT 4.1µM, HT1080 IDH1KD tx inactive, TDP1 cell CPT 6.5µM, ALOX12 inh inactive and HT1080-NT tox inconclusive.
`CCCCN(C(=O)c1ccc(S(=O)(=O)N(C)C)cc1)c1nc2ccccc2s1` gave IL-1B inflam inh inactive, DT40 TDP1 no CPT inactive, HT1080 IDH1KD tx inactive, TDP1 cell CPT inactive, ALOX12 inh inactive and HT1080-NT tox inactive.
CCOC(=O)c1c(NC(=O)c2ccc(OC)cc2)sc2c1CCCCC2 was read as DT40 TDP1 no CPT inactive, TDP1 cell CPT inactive and ALOX12 inh inactive.
COc1ccc([C@@H]2CN(c3nnnn3-c3ccccc3)C[C@H]2NC(C)=O)cc1 was read as ALOX12 inh inactive.
`CCCCn1nc(C(=O)N2CCN(c3ccccc3)CC2)c2ccccc2c1=O` gave ALOX12 inh inactive.
Screening N#Cc1ccc(C(=O)N2CCCCCCNC(=O)[C@@H]3C[C@@H](c4nc(Cc5ccccc5)no4)C[C@@H]32)cc1 returned ALOX12 inh inactive.
For Cc1cccc(C(=O)CC(=O)c2cccc(C)c2)c1 the results were ALOX12 inh inactive.

Screening data as filed in PubChem BioAssay.
